Several values for one entry are separate records, joined by “and”; a condition that tells them apart may be missing. Equal entries are not always repeated. A number with no mark means an inactive call. Activity calls are given as the source filed them. The call rests on the fitted dose curve; in most records, active means well fitted curve in the direction sought with a large enough effect in the repeat runs; inconclusive means weak or mixed curves; inactive means flat fitted curve, though single readings scatter.
On the % scale 0 is the no-effect control and ±100 the full control effect.

The assay is described as follows: qHTS assay to test for compound auto fluorescence at 590 nm (red) in HEK293 cell free culture (AID 720683). Particulars: cell-free medium autofluorescence, Ex540/Em590 red; series mostly up to 91.3 µM. From the text: U.S. Tox21 Program National Center for Advancing Translational Sciences [NCATS] NIH Chemical Genomics Center [NCGC] U.S. Environmental Protection Agency [EPA] National Institutes of Environmental Health Sciences [NIEHS] National Toxicology Program [NTP] U.S. Food and Drug Administration [FDA] Tox21 Assay Overview: Compound auto fluorescence often interferes with screening of the compound library against various biological targets and signaling pathways. Some of these compounds may have fluorophoric properties. Such properties may interfere with the assay outputs resulting in false positives and/or negatives. To decrease such complications and ensure the compound activities are relevant in terms of biological response, the Tox21 10K compound library was screened for auto fluorescence. From the fluorophores used as reporter signals in our screening assays, the auto fluorescence equivalencies of compounds against three fluorophores have been evaluated: Triamterene, Fluorescein and Rose Bengal sodium for blue, green and red fluorescence, respectively. The fluorescence intensities were measured using Excitation/Emission wavelengths at 405/460nm, 485/535nm and 540/590nm for blue, green and red labels, respectively. This assay includes the red fluorescence data.
Tox21 Assay Protocol Summary: 5 uL of culture medium (DMEM containing 10% FBS) per well was dispensed into black wall/clear bottom 1536-well plates using a Multidrop Combi Dispenser (ThermoFisher Scientific, Waltham, MA). After 23 nL compound or DMSO vehicle was transferred into assay plate by a pintool work station (Kalypsys, San Diego, CA), fluorescence intensities in the assay plates were measured by an Envision (PerkinElmer, Shelton, CT) plate reader using three labels for measuring blue, green and red fluorescence at […] 460, 535 and 590nm respectively.
For the molecule `Cc1c(Cn2ccnc2)c2ccccc2n1CCC(=O)O`, the outcome was inactive.
Same read-out and setting: for `CCCC(C)C` the value was “inactive”; for `Cc1occc1S`, “inactive”.
Still for that read-out and setting: the entry for `CCOC(=O)CC(C)C` is “inactive”.
The same measure, in the same setting: the entry for `CN1CCN(C2=Nc3cc(Cl)ccc3Nc3ccccc32)CC1` is “inactive”; for `CC(O)C1CCCCC1` (stereo not given) it is “inactive”; for `CC(=O)OCCc1ccccc1` it is “inactive”.
With `N#CCc1cccc(C(F)(F)F)c1`, the molecule was classed as inactive.
Regarding `CCCCCCCCCCCCCCCCCBr`, the fluorescence, % of fluorescent control is -0.288% [at 18.6 µM].
Regarding `O=C(CC(=O)c1ccccc1)c1ccccc1`, the call was inactive.
Still for that read-out and setting: the entry for `CC(=O)c1c(C)c([N+](=O)[O-])c(C(C)(C)C)c([N+](=O)[O-])c1C` is “inactive”; for `CC(C(=O)O)c1ccc(-c2ccccc2)c(F)c1` (stereo not given) it is “inactive”; for `OC(CCN1CCCCC1)(c1ccccc1)C1CCCCC1` (stereo not given) it is “inactive”.
Same read-out and setting: for `CCCCCCCCCCCCCCC1CO1` (stereo not given) the value was “inactive”; for `CC(=O)Nc1ccc(/C=N/NC(N)=S)cc1`, “inactive”.
Same read-out and setting: for `CC(C)(C)c1cc(CCC(=O)OCC(COC(=O)CCc2cc(C(C)(C)C)c(O)c(C(C)(C)C)c2)(COC(=O)CCc2cc(C(C)(C)C)c(O)c(C(C)(C)C)c2)COC(=O)CCc2cc(C(C)(C)C)c(O)c(C(C)(C)C)c2)cc(C(C)(C)C)c1O` the value was “inactive”; for `CC[C@H](C)[C@@H](C(=O)O)n1sc2ccccc2c1=O`, “inactive”.
For `O=c1[nH]cnc2ccccc12`, the call was inactive.
On the same count and under the same terms, the entry for `S=C(S)NCCNC(=S)S` is “inactive”.
`CC(C)CC=O`: the result was inactive.
As for `CCN(CC)CCc1nc(-c2ccccc2)no1`, the fluorescence, % of fluorescent control was -0.0001% [at 18.6 µM].
In the case of `O=C(NN1CCCC1)NS(=O)(=O)c1ccc(Cl)cc1`, the result was inactive.
Same read-out and setting: the entry for `COc1ccc(OC)c(OC)c1` is “inactive”.
Turning to `CN1CCC(OC(c2ccccc2)c2ccccc2)CC1`, the fluorescence, % of fluorescent control was 0.167% [at 18.6 µM].
As for `Cc1ccc(C(C)c2ccc(C)c(C)c2)cc1C`, the result was inactive.
Take `Cc1ccc(C(=O)C(C)CN2CCCCC2)cc1` (stereo not given): the outcome was inactive.
Same read-out and setting: for `N#Cc1c(F)cccc1F` the value was “inactive”; for `Oc1ccc(C(O)CNCCCCCCNCC(O)c2ccc(O)c(O)c2)cc1O` (stereo not given), “inactive”.
On the same count and under the same terms, the entry for `C=Cc1c(C)c2cc3[nH]c(cc4nc(cc5nc(cc1[nH]2)C(C)=C5CCC(=O)O)C(CCC(=O)O)=C4C)c(C)c3C=C` is “inactive”.
Turning to `C1=Cc2ccccc2C1`, the molecule was classed as inactive.
Same read-out and setting: for `CCCCCCCCCCCCC(=O)O` the value was “inactive”.
Still for that read-out and setting: for `Nc1cnn([C@@H]2O[C@H](CO)[C@@H](O)[C@H]2O)c(=O)n1` the value was “inactive”.
Take `CC(=O)/C(C)=C/C1C(C)=CCCC1(C)C` (stereo not given): the result was inactive.
Still for that read-out and setting: for `CN(C)CC[C@@H](c1ccc(Br)cc1)c1ccccn1` the value was “inactive”.
With `C1CCC2OC2C1` (stereo not given), the outcome was inactive.
Still for that read-out and setting: the entry for `O=C(O)c1cccc(N(Cc2cccnc2)c2ccc(OC(F)F)c(OC(F)F)c2)c1` is “inactive”; for `Cc1cccc(C(C)(C)C)c1O` it is “inactive”.
On the same count and under the same terms, the entry for `COCCCCCCCCOCCC[Si](C)(O[Si](C)(C)C)O[Si](C)(C)C` is “inactive”; for `CCCCCOC(=O)c1ccc(O)cc1` it is “inactive”.
Take `NC[C@H]1O[C@H](O[C@H]2[C@H](O)[C@@H](O[C@H]3O[C@H](CO)[C@@H](O)[C@H](N)[C@H]3O)[C@H](N)C[C@@H]2N)[C@H](O)[C@@H](O)[C@@H]1O`: the fluorescence, % of fluorescent control is 0.0769% [at 18.6 µM] and -0.256% [at 3.72 µM].
